# Data reported in PubChem BioAssay (Tox21).
# Results filed as inconclusive are left out. Values without a mark were called inactive. The source made the active and inactive calls. Calls follow the shape of the dose curve; as a rule, active = well fitted inhibition curve with a large enough effect in the repeat runs; inconclusive = weak or mixed curves; inactive = no such curve, though single readings can be large or run the other way.
# Target: Cytochrome P450 2C9 (Homo sapiens) (UniProt P11712)
# Assay: Cytochrome P450 Family 2 Subfamily C Member 9 (CYP2C9) small molecule antagonists: luciferase reporter qHTS assay (AID 1671198); also: nearly all actives have a fitted effect of over 50% in size
# Conditions: P450-Glo CYP2C9 enzyme assay, luciferin luminescence; series mostly up to 115 µM; activity change, negative = inhibition: at the top concentration
# From the text: U.S. Tox21 Program National Center for Advancing Translational Sciences [NCATS] U.S. Environmental Protection Agency [EPA] National Institutes of Environmental Health Sciences [NIEHS] National Toxicology Program [NTP] U.S. Food and Drug Administration [FDA] Tox21 Assay Overview: Cytochrome P450 (CYP) enzymes are membrane-bound hemeproteins that play a key role in metabolism of drugs and xenobiotics. Evaluation of the effect of chemicals on CYP isozymes is useful to minimize the adverse drug reactions and toxicities in drug development process. Tox21 chemicals were tested for their effect on CYP enzyme activities by using P450-Glo (TM) screening systems (Promega Corporation, Madison, WI). These systems provide a luminescent method containing proluciferin substrates and are converted to luciferin products by CYP isozymes. The luciferin products formed are detected with a luciferin detection reagent, and the amount of light produced is proportional to CYP activity. P450-Glo (TM) CYP2C9 screening system (Catalog. No. V9790) was used to detect the compounds that interfere in CYP2C9 activity.
# Tox21 Assay Protocol Summary: Two ul of enzyme-substrate mix was dispensed into medium binding white/solid 1536-well plates (Greiner Bio-One North America Inc., Monroe, NC) using a BioRaptr Flying Reagent Dispenser (FRD, Beckman Coulter, Brea, CA). […] The assay plates were incubated at room temperature for 10 min. Then 2 ul of NADPH regeneration solution was added to each well of the assay plates using an FRD and incubated at 37C for 1 h. The reaction was stopped by adding 4 ul of detection reagent using an FRD and after 20 min incubation at room temperature the luminescence signal was measured using a ViewLux plate reader (Perkin Elmer, Shelton, CT). Data were expressed as relative luminescence units.
# % is scaled to controls: 0 for no effect and ±100 for the full control effect; potency is read from the fitted curve at half-maximal effect.
# Chain of Cytochrome P450 2C9 (Homo sapiens) (P11712 whole entry, looked up): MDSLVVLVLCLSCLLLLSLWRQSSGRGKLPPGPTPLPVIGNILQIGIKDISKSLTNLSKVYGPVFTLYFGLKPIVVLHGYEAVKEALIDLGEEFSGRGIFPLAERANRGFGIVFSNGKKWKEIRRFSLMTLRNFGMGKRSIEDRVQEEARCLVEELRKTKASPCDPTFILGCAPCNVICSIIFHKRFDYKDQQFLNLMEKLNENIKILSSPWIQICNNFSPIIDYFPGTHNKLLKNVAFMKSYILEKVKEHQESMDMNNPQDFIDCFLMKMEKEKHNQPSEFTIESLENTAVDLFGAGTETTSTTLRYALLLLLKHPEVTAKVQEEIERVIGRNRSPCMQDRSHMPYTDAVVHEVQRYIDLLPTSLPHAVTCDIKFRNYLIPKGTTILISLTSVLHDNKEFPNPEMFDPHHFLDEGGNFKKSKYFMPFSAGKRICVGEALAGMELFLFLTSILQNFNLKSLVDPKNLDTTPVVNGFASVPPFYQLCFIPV
SMILES,"activity change, negative = inhibition",Potency
Cc1ccc(C2OC[C@@H]3OC(c4ccc(C)cc4)O[C@H]([C@H](O)CO)[C@@H]3O2)cc1 (stereo not given in full),-3.83%,–
CCOc1ccc([N+](=O)[O-])cc1,–,16.1 µM (active)
CCSCC,-10.4%,–
CCCC(C)C=O (stereo not given),1.73%,–
CCN(CC)c1ccc(N=Nc2ccccc2)cc1,–,10 µM (active)
NCc1ccco1,1.15%,–
C[C@H]1O[C@@H](O[C@H]2CC[C@@]3(C)[C@H](CC[C@@H]4[C@@H]3C[C@@H](O)[C@]3(C)[C@@H](C5=CC(=O)OC5)CC[C@]43O)C2)C[C@H](O)[C@@H]1O[C@H]1C[C@H](O)[C@H](O[C@H]2C[C@H](O)[C@H](O[C@@H]3O[C@H](CO)[C@@H](O)[C@H](O)[C@H]3O)[C@@H](C)O2)[C@@H](C)O1,-5.16% [at 53 µM],–
COc1cccc(-c2ccc(/C=C\CN3CCCCCC3)cc2Cl)c1,–,35.4 µM (active)
CN[C@H]1CC[C@@H](c2ccc(Cl)c(Cl)c2)c2ccc(S(N)(=O)=O)cc21,–,39.9 µM (active)
CC1=CC[C@@H](C(C)(C)O)CC1,-5.48%,–
C=CC(=O)OCCOC1C2CCC1C1CC=CC12 (stereo not given),-18.2% [at 23.6 µM],–
CC/C=C(\C)C=O,-7.07%,–
CCCCCCCCCC[N+](C)(CCCCCCCCCC)CCC[Si](OC)(OC)OC,–,35.6 µM (active)
S=C1NC=NC2N=CNC12 (stereo not given),–,39.9 µM (active)
CCOC(=O)C1=NN(c2ccc(Cl)cc2Cl)C(C)(C(=O)OCC)C1 (stereo not given),–,7.1 µM (active)
CC(C)(C)C1=CC(=O)C(C(C)(C)C)=CC1=O,–,15.5 µM (active)
CCC(O)CO (stereo not given),-0.842%,–
CC(C=O)c1ccccc1 (stereo not given),–,35.6 µM (active)
Nc1ccc(Oc2cccc(Oc3ccc(N)cc3)c2)cc1,–,6.33 µM (active)
COCCC(=O)OC,-0.261%,–

SMILES,"activity change, negative = inhibition",Potency
CCC(=O)OC/C=C(\C)CCC=C(C)C,-15.3%,–
O=C1CCCCCCCCCCCCCC1,-12.2%,–
c1ccc(C[P+](c2ccccc2)(c2ccccc2)c2ccccc2)cc1,-17.2%,–
CC(=O)CC(N)=O,0.208%,–
CCCCCCCCCCCCCCCCCCNC(=O)OC1CCN(C(=O)OC[C@H](COC(=O)N(Cc2cccc[n+]2CC)C(=O)c2ccccc2OC)OC)CC1,–,30.9 µM (active)
C=Cc1ccncc1,-7.83%,–
Brc1cc(Br)cc(Br)c1,-10.3%,–
CC(C)c1ccc2sc3ccccc3c(=O)c2c1,–,11.2 µM (active)
O=[N+]([O-])c1ccc(O)c2ncccc12,–,38.9 µM (active)
CCOC(=O)[C@H](O)[C@@H](O)C(=O)OCC,-3.27%,–
c1ccc2cc3c4ccccc4c4ccccc4c3cc2c1,-18.5%,–
CCCCCCCC/C=C\CCCCCCCC(=O)N(CCO)CCO,–,14.1 µM (active)
COc1ccc(OC)c(N=Nc2c(O)ccc3ccccc23)c1,–,6.33 µM (active)
C=CC(C)(C)O,-6.74%,–
O[Si](c1ccccc1)(c1ccccc1)c1ccccc1,–,0.564 µM (active)
CCCCC/C=C\C=C\C(=O)OCC,–,13.2 µM (active)
CCCCCCCCSCc1cc(C)c(O)c(CSCCCCCCCC)c1,–,8.94 µM (active)
c1ccc(-c2ccccc2-c2ccccc2)cc1,–,22.4 µM (active)
CCC(C)(C)c1ccc(CC(C)CN2C[C@@H](C)O[C@@H](C)C2)cc1 (stereo not given in full),–,27.5 µM (active)
COc1cc(C(C)C)ccc1C,-6.13% [at 23.6 µM],–
